These entries were drawn from the full list.
aSyn UTR act – Activators via SNCA 5'UTR binding, MLPCN. alpha-synuclein 5'UTR reporter, activators screen. activity score, % (tested at 7.5 µM), hits read low. actives 7.1% (n = 300,000). AID 1814; in the data active = activity score below about -60%
Numbers without * were called inactive.

SMILES	aSyn UTR act
COc1nc(NC2CCCCC2)nc(NC(C)(C)C)n1	-70*
Cc1ccc(-c2nnc(Cc3ccc(Cl)cc3)o2)cc1	-85*
COc1c(C(=O)Nc2nccs2)ccc2ccccc12	-172*
c1ccc2sc(-c3ccncc3)nc2c1	-111*
O=C(CC1CCCCC1)NCc1ccccc1Cl	-107*
CNC[C@H](Cc1ccccc1)NC[C@@H](Cc1cccc2ccccc12)NCCc1ccc(C)cc1	123
CCC1(c2ccccc2)NC(=S)N(c2ccc(C)cc2)N1 (stereo not drawn)	-85*
Cc1ccc(C)c(CNC(=O)Nc2ccccc2)c1	-147*
CCOc1ccc(S(=O)(=O)Nc2cc(OC)ccc2OC)cc1	81
CC(=O)N1N=C(c2ccc(C)cc2)OC1c1ccc(Br)cc1 (stereo not drawn)	-174*
O=C(NC1CCCC1)c1cc(-c2cccs2)on1	-343*
CCN1CCN(c2ccc(NC(=O)c3ccc([N+](=O)[O-])o3)cc2Cl)CC1	126
COc1ccc(C(=O)Nc2ccccc2C(=O)Nc2cc(C)ccn2)cc1	-107*
CCOC(=O)c1sc(-c2ccc(C)cc2)c(C#N)c1C	-65*
Cc1c(/C=C/C(=O)c2ccc(Cl)s2)cnn1C	-163*
O=C1c2ccccc2C(=O)N1CCc1c[nH]c2ccccc12	-172*
O=C(Nc1cccc(-c2nc3ccccc3s2)c1)C1=COCCO1	-82*
CC(=O)Nc1nc(-c2ccc3c(c2)CCN3C(=O)C2CC2)c(C)s1	-255*
CN1C2CCC1/C(=C\c1ccc(F)cc1)C(=O)/C2=C/c1ccc(F)cc1	-134*
COc1cc(CNC(C)c2ccccc2)cc(Br)c1OCc1ccc(F)cc1 (stereo not drawn)	59
O=C(Nc1ccc2c(c1)OCO2)N1CCN(c2ccccc2Cl)CC1	-187*
Oc1ccccc1N=Cc1sc2ccccc2c1Cl	-104*
COc1ccc(C2OC(=O)CC2C(=O)NCc2ccc(Cl)cc2)cc1OC (stereo not drawn)	-78*
COC(=O)/C(=C1/Oc2ccc(C(C)(C)C)cc2S1)C(F)(F)F	-224*
O=C(O)c1cnn(-c2nc(-c3ccc(Cl)cc3)cs2)c1C(F)(F)F	-92*
SMILES	aSyn UTR act
CCOC(=O)c1c(C)[nH]c(N=Nc2ccccc2C)c1C	-213*
COc1ccc(C2=Nn3c(nnc3-c3ccccc3)SC2)cc1OC	59
O=C(N/N=C/c1ccc(Cl)c([N+](=O)[O-])c1)c1cnccn1	-72*
CCCCCOc1ccc(Br)cc1/C(C)=N/NC1=NCCN1	88
Cc1ccc2oc(=O)n(CCCOc3ccccc3)c2c1	-69*
O=[N+]([O-])c1ccccc1N/N=C/c1cc2ccccc2nc1Cl	-206*
O=C(CSc1nnc(-c2cccnc2)o1)Nc1ccccn1	-147*
CCc1ccc(C(=O)N/N=C(\C)c2ccncc2)s1	-93*
O=C(Nc1ccc2c(c1)OCCO2)c1cnc2n(c1=O)CCS2	-75*
CC1=NN(c2nc(-c3ccc(C)cc3)cs2)C(=O)C1N=Nc1ccccc1O (stereo not drawn)	63
CC(=O)Nc1ccc(-c2csc(NCc3ccccc3)n2)cc1	-75*
O=C(Nc1nccs1)c1ccc(-c2ccc(Cl)cc2Cl)o1	-149*
COc1ccc(CCNC(=O)C2CC(c3cccc([N+](=O)[O-])c3)=NO2)cc1 (stereo not drawn)	-112*
Cc1cccc(NC(=O)c2oc3c(c2C)C(=O)CC(C)(C)C3)n1	-83*
O=C(NC(=S)Nc1ccc(N2CCCCC2)cc1)c1ccco1	-182*
CCOC(=O)Oc1ccc2c(=O)c(Oc3cccc(C)c3)coc2c1	-75*
C=CCn1c(O)c(N=NC(=S)Nc2ccc(OC)cc2)c2ccccc21	84
Cc1cc2ncc(-c3ccc(Cl)cc3)c(N)n2n1	-117*
CCOc1ccc(NC(=S)NNC(=O)c2cc(Br)ccc2Cl)cc1	-109*
Cc1ccccc1C(=O)NC1CCCCCCC1	-148*
FC(F)(F)c1cnc(COc2ccc(Cl)cc2Cl)c(Cl)c1	-82*
Cc1nc(NC(=O)C2CC2)sc1C(=O)Nc1ccccc1Cl	-164*
CC1=NN(c2ccccc2)C(=O)/C1=C\c1cc(C)n(-c2ccccc2)c1C	-82*
N#Cc1c(/N=C/c2cc3ccccc3s2)sc2c1CCC2	-150*
CCc1ccc(S(=O)(=O)Nc2ccc(-c3nc4cccnc4s3)cc2)s1	-98*
Cc1ccc(-c2noc(CCCc3ccccc3)n2)cc1	-77*
CCOc1ccc(N(CC(=O)Nc2cc(C)cc(C)c2)S(C)(=O)=O)cc1	-88*
O=C(O)c1ccc2c(=O)n3c(nc2c1)/C(=C/c1ccc(F)cc1)CC3	-73*
Oc1c(CN2CCOCC2)cc(COCc2ccccc2)c2cccnc12	114

Screening results as filed in PubChem.
